D2 PAM-1: human D2 receptor positive allosteric modulation; P14416; DiscoveRx D2 beta-arrestin cells, luminescence, 90 min; 100% = 57 uM dopamine signal; potentiation, % (no concentration beside the values); 0.23% of 360,000 active; in the data active = potentiation above about 50%
Target sequence (P14416 whole entry, looked up): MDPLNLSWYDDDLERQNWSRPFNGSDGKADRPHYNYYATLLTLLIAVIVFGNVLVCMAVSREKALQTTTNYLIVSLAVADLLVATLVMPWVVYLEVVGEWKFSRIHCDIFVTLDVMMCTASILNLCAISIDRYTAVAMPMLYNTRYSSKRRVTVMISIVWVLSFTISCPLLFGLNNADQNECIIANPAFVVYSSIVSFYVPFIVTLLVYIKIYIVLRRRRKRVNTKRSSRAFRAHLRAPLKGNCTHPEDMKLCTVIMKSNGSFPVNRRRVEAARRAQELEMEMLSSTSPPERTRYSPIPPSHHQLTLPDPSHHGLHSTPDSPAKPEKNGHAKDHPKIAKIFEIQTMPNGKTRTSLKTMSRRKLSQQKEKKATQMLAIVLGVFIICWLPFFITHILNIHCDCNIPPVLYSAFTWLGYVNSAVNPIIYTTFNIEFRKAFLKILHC
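PathHunter beta-arrestin assay in DiscoveRx D2 cells. Compounds were added with an EC20 of dopamine (50 nM final) for 90 min at 37 deg C. Luminescence was read 1 h after detection reagent, with 57 uM dopamine as the EC100 control.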
D2 PAM-2: D2 dopamine receptor (human) potentiation. 0.34% of 340,000 active. potentiation, % at 10 µM. HEK293 T-REx D2, calcium flux, EC20 dopamine potentiation. P14416;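 active = potentiation over 3 SD above the plate norm, cut at about 30% in these data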; note: 0% is about no effect
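Potentiation of an EC20 dopamine calcium response is measured in a force-coupled, tetracycline-inducible Hek293 Trex D2 line. Compound-only kinetic reads over 180 s flag agonists before dopamine addition.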
D2 ag-1: agonists of human D2 dopamine receptor (beta-arrestin); P14416; DiscoveRx PathHunter D2 beta-arrestin, luminescence, 90 min; 100% = 57 uM dopamine signal; activation, % (concentration not given with the values); 0.084% of 360,000 active; AID 624465; in the data active = activation above about 40%
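Agonist mode: compounds alone added to overnight-plated D2 PathHunter cells for 90 min at 37 C, with 57 uM final dopamine (EC100) defining full response. Beta-arrestin recruitment detected by chemiluminescent reagent, read after 1 h at ambient temperature.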
D2 ag-2: D2 dopamine receptor (human) agonism; 0.53% of 340,000 active; P14416; HEK293 T-REx D2 cells, calcium flux agonist mode; activation, % at 2 µM;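 active = activation over 3 SD above normal in the single-dose calcium agonist read, cut at about 30% in these data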; note: 0% is about no effect
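Tetracycline-induced HEK293 T-REx cells with force-coupled D2 receptor, plated overnight at 30 C, loaded with no-wash calcium dye. After a 10 s baseline, compound was pin-added and calcium flux read kinetically for 180 s; calcium rises flagged agonists.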
D2 antagonist: antagonists of human D2 dopamine receptor | HEK293 TREx D2 cells, calcium flux, dopamine EC80 | inhibition, % at 10 µM | 2% of 340,000 active; in the data active = inhibition above about 30%; inactive = below that, where a call was filed; note: 0% is about no effect
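Dopamine at EC80 is the agonist stimulus; test compounds precede it by 180 s. Calcium flux read kinetically in a force-coupled, inducible HEK293 T-REx D2 cell line.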
* marks the source's active call; other numbers are inactive results; ? = inconclusive; nt = not tested or not shown; ! = repeats disagree. Rows were chosen to be rich in hits. Some 2.4% of all compounds tested hit in one or more screens of this group.

SMILES | D2 PAM-1 | D2 PAM-2 | D2 ag-1 | D2 ag-2 | D2 antagonist
COc1ccc(NC(=O)C(=O)NCC2(c3ccccc3)CCCC2)c(OC)c1 | nt | -1.0 | nt | 0.0 | nt
Cc1ccc2c(CC(=O)Nc3c(C(=O)Nc4cccc(Cl)c4)oc4ccccc34)coc2c1C | nt | -22.3 | nt | 1.1 | nt
CCN(c1ccc(OC)cc1)S(=O)(=O)c1ccc2[nH]c3c(c2c1)CCCCC3 | nt | 3.5 | nt | 0.3 | nt
COc1cccc(NC(=O)C2CCCN2C(=O)Nc2ccccc2)c1 (configuration not stated) | -14.3 | 4.5 | -4.6 | -0.5 | 33.5*
CC1=C(C(=O)NCCc2ccc(Cl)cc2)C2(CCCCC2)OC1=O | nt | -10.4 | nt | 1.3 | nt
CCOc1ccc(-c2cc(NC(=O)Nc3ccccc3Cl)c(C(=O)OC)s2)cc1 | nt | 2.0 | nt | nt | nt
Cc1ccc(-c2c(C(=O)N/N=C/c3ccsc3)nnn2-c2nonc2N)cc1 | -0.6 | 21.2 | -4.0 | 18.8 | 34.5*
Cc1nc(-c2ccc(F)cc2)c(CC(=O)N2CCN(S(=O)(=O)c3cccc([N+](=O)[O-])c3)CC2)s1 | 29.0 | -4.5 | ? | 0.1 | 33.8*
Cc1ccc(NC(=O)[C@H](NC(=O)[C@@H]2Cc3ccccc3CN2)c2ccccc2)cc1 | -33.0 | -23.9 | 0.0 | 0.9 | -5.8
Cc1ccc(C)c(-c2ccc(=O)n(C(C)C(=O)Nc3ccccc3C(F)(F)F)n2)c1 (configuration not stated) | nt | 4.7 | nt | -0.4 | nt
O=C(NC1CCN(Cc2ccccc2)CC1)c1ccccc1Cl | -65.0 | -18.8 | -3.8 | -1.1 | 8.6
CCCCCn1c(=O)c(C(=O)OCC)c(O)c2ccccc21 | 15.0 | 9.1 | -2.2 | -1.0 | -2.4
COc1ccc(NC(=O)c2ccc3c(c2)C(=O)N(CC2CCCO2)C3=O)cc1 (configuration not stated) | -2.6 | 4.4 | 5.0 | 0.1 | 4.0
CCOC(=O)c1c(O)cc(C)cc1Nc1ccccc1 | -3.6 | 3.8 | -1.5 | 2.4 | 32.2*
COC(=O)Cc1ccc(NC(=S)N2CCN(c3ccc(OC)cc3)CC2)cc1 | -6.0 | 4.8 | -2.1 | -0.4 | -9.4
COC(=O)c1sccc1NC(=S)N1CCC(C(N)=O)CC1 | 0.9 | 1.6 | -3.6 | -0.1 | 36.5*
O=C(COC(=O)/C=C/c1ccc(OC(F)F)cc1)NC1CCCC1 | -15.9 | 8.4 | -3.1 | 0.0 | 32.2*
CCCC(c1nnnn1C(C)(C)CC)N(Cc1ccco1)Cc1cc2ccc(OC)cc2[nH]c1=O (configuration not stated) | -13.4 | 35.6* | -3.1 | 0.5 | -4.1
O=C(c1ccc(S(=O)(=O)Nc2ccccc2F)cc1)N1CCCC1 | 8.1 | -11.4 | -1.5 | -0.8 | 50.6*
C=CCn1c(COc2ccccc2)nnc1SC(C)C(=O)N/N=C/c1cc(Cl)ccc1O (configuration not stated) | 57.9* | -3.9 | 5.1 | -0.6 | 5.1
Cc1[nH]c(=O)[nH]c(=O)c1S(=O)(=O)Nc1ccc(Oc2ccccc2)cc1 | 3.0 | 5.9 | -1.7 | 0.1 | -7.6
C[C@@H]1NC(=O)[C@H](CCCN=C(N)N)NC(=O)c2cc([N+](=O)[O-])cc(I)c2OCC[C@@H](C(N)=O)NC1=O | nt | 0.2 | nt | -1.1 | 31.9*
CCc1ccccc1NC(=S)N(CCN1CCOCC1)C1CCN(C(C)=O)CC1 | -1.1 | 0.5 | -3.8 | -1.3 | 30.9*
CCCOc1ccc(CSc2nnc(CCC)n2N)cc1 | -0.9 | 2.0 | -2.6 | -0.2 | 0.4
O=C(CN1C(=O)CCSc2ccccc21)Nc1ccc(C(F)(F)F)cc1 | nt | -1.8 | nt | nt | nt
SMILES | D2 PAM-1 | D2 PAM-2 | D2 ag-1 | D2 ag-2 | D2 antagonist
O=C(CCCN1CCC(C(=O)c2ccc(F)cc2)CC1)c1ccc(F)cc1 | -4.5 | -19.5 | -3.4 | -3.0 | 71.5*
CC(C)c1nc(SCC(=O)Nc2ccc(N(C)C)cc2)c2ccccc2n1 | -4.7 | 0.9 | -18.7 | -0.9 | 33.9*
O=C(NCC(c1ccccc1)c1ccccc1)c1nn(-c2ccccc2F)nc1CO | nt | -4.3 | nt | nt | nt
CCN(CC)S(=O)(=O)c1ccc2nc(NC(=O)c3cncc(Br)c3)sc2c1 | nt | 0.9 | nt | nt | nt
COc1cccc(NC(=S)N2CCN(c3ccccn3)CC2)c1 | 4.1 | -8.8 | ? | 31.6* | -8.2
CC(=O)c1ccc(OCC(=O)NC2CCCCCC2)cc1 | 3.7 | 30.8* | -1.2 | 0.0 | -2.9
COc1cccc(NC(=O)[C@H](Cc2ccccc2)NC(=O)[C@@H]2Cc3ccccc3CN2)c1 | -11.2 | 5.7 | -1.2 | -0.4 | 35.4*
